From PubChem BioAssay AID504766 (The Scripps Research Institute Molecular Screening Center, 2011) come the findings set out here.

Out of some 340,000 compounds screened, about 3,400 (1%) were called active. This is one part of a sample in which actives are shown more often than they occur. Values without a mark were called inactive.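 How the source made its calls: active means inhibition above the mean over all tested compounds plus 3 SD (cut at about 4.2% in these data); inactive means the rest.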

The target of the assay is Nuclear receptor subfamily 0 group B member 1 (Homo sapiens) (UniProt P51843). Briefly: relief of DAX1 transcriptional repression – cell-based, HEK293, Gal4-DAX1, luciferase luminescence, primary screen (AID 504766).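 Further: 0% = DAX1-transfected cells with DMSO and 100% = empty-vector control cells with DMSO; inhibition shows as a rise in luminescence from relieved DAX1 repression.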 To be noted: HEK293 Gal4-DAX1 luciferase reporter, at 6.75 µM, hits give high values. Background: In a reporter assay the amount or activity of a reporter protein is the signal.
Chain of Nuclear receptor subfamily 0 group B member 1 (Homo sapiens) (P51843 207-470 limits assumed): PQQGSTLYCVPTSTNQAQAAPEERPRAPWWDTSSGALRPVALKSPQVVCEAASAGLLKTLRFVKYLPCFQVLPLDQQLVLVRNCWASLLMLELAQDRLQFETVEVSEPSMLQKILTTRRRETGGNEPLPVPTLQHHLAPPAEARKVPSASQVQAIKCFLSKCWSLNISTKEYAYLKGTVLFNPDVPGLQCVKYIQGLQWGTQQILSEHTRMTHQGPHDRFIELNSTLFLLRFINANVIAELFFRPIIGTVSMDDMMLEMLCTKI
Consider `CCOC(=O)/C(C#N)=C/c1ccc(N2CCN(Cc3ccccc3)CC2)cc1`, for which the inhibition – broadly, the drop in the measured response relative to a control, in per cent – is -0.11%.
As for `CC(Sc1nnnn1C)C(=O)NC(=O)NC1CCCCC1` (stereo not drawn), the figure is 4.23% (active); as for `COc1ccc(NC(=O)CN(C)C(=O)c2cc(C)oc2C)cc1`, -0.29%.
In the case of `Cc1ccc([C@H]2N[C@]3(CCCN(Cc4ccccc4)C3=O)[C@H]3C(=O)N(Cc4ccccc4)C(=O)[C@@H]23)cc1`, the inhibition is 0.82%.
For `COc1ccccc1CCNC(=O)c1cnccn1`, the inhibition was 0.75%.
Consider `C[C@H]1CN([C@@H](C)CO)C(=O)c2cc(-c3cccc(F)c3)cnc2O[C@@H]1CN(C)S(C)(=O)=O`, for which the inhibition is 3.06%.
For `CCOC(=O)c1cc2c(nc1NC(=S)Nc1ccccc1)CC(C)(CC)OC2` (stereo not drawn), the inhibition is 0.77%.
For the compound `CC1CCN(C(=O)CSc2nnc(-c3ccco3)n2N)CC1`, the inhibition is 1.88%.
For the compound `Nc1ccc2nn(-c3ccc(Cl)cc3)nc2c1`, the inhibition was 5.29% (active).
Consider `CCOc1ccc(NS(=O)(=O)c2ccc(C(=O)NCC3CCCO3)cc2)cc1` (stereo not drawn), for which the inhibition was 0.78%.
On to `NC(=O)C1(Nc2ccc([N+](=O)[O-])cc2)CCCC1`, for which the inhibition was -1.28%.
Under `O=C(COc1ccc(Br)cc1)OCC(=O)c1ccc[nH]1` stands -1.15%; under `O=C(NCCc1ccco1)c1ccc(OCc2cn3ccccc3n2)cc1`, 0.65%.
Under `CCOC(=O)/C(C#N)=C\c1c(C)cc(C)c(COC(C)=O)c1C` stands 5.6% (active); under `CCCOC(=O)c1ccc(N2C(=O)c3ccccc3C2=O)cc1`, -0.27%; under `CN1OC[C@@H]2CN(C(=O)c3ccc(-c4ccccc4)cc3)[C@H](c3ccc(-c4cccc(F)c4)cc3)C[C@@H]21`, -0.68%.
In the case of `CC(C)NC(=S)NN=C1CCCCCCCCCCC1`, the inhibition is -0.27%.
In the case of `O=C(CN1C(=O)NC2(CCCC2)C1=O)NCC1CCCO1` (stereo not drawn), the inhibition is 10.2% (active).
Under `CCC(=O)N1c2ccccc2NC2=C(C(=O)CCC2)C1c1ccco1` (stereo not drawn) stands -0.14%.
For `c1ccc(Cn2nnc3c(NCC4CC4)ncnc32)cc1`, the inhibition is 1.59%.
As to `CC1=C(C(=O)Nc2cccc(C(=O)NCC(C)c3ccccc3)c2)SCCO1` (stereo not drawn), the inhibition is 3.58%.
For `CCOC(=O)c1cc(-c2sc(NC(=O)c3ccccc3)nc2C)n(-c2ccc(Br)cc2)n1`, the inhibition was -0.34%.
With `COc1ccc(C(=O)NCC2CCCO2)cc1S(=O)(=O)NCc1ccc(Cl)cc1` (stereo not drawn), the inhibition is 0%.
With `C[C@H](CO)N1C[C@H](C)[C@@H](CN(C)C(=O)c2cnccn2)Oc2ncc(Br)cc2C1=O`, the inhibition was -0.09%.
Regarding `C[C@H](CO)N1C[C@H](C)[C@@H](CN(C)C(=O)C2CCCCC2)OCc2cnnn2CCCC1=O`, the inhibition is 0.86%.
As for `Cc1snc(SCc2c(F)cccc2Cl)c1C#N`, the figure is -1.64%; as for `O=C(CSCc1ccccc1)Nc1ccccc1`, 7.09% (active); as for `Cn1c(CNc2nc(-c3ccccc3)cs2)nnc1SCC(=O)c1ccccc1`, -1.22%.
On to `COc1ccc(OC)c(C(=O)NC2CCCc3c2cnn3-c2cc(C)cc(C)c2)c1` (stereo not drawn), for which the inhibition was -1.87%.
`Cc1c(NC(=O)COC(=O)/C=C/c2cccc(F)c2)c(=O)n(-c2ccccc2)n1C`: the inhibition is -0.66%.
As for `CC(=O)NN1C(=O)c2ccccc2NC1c1ccccc1` (stereo not drawn), the inhibition is -1.71%.
As for `Cc1ccc(/C(N)=N/OC(=O)COc2ccc(Cl)c(C)c2)cc1`, the inhibition is -0.49%.
For `O=C(Nc1ncccc1O)c1ccc(S(=O)(=O)N2CCCC2)cc1`, the inhibition was 2.95%.
Take `CCn1c(CNS(=O)(=O)c2ccc(Cl)cc2)n[nH]c1=S`: the inhibition is 0.01%.
`Cc1cccc(NC(=O)CN2C(=O)CNC2=O)c1`: the inhibition is 1.34%.
Turning to `OCCC#Cc1ccc(CN2CCN(Cc3ccsc3)C(CCO)C2)cc1` (stereo not drawn), the inhibition is 2.04%.
As to `O=C(NCC(F)(F)F)c1ccc(S(=O)(=O)NCCc2ccc3c(c2)OCCO3)cc1`, the inhibition was 1.37%.
Consider `O=C(NC1CCCC1)c1cc(-c2ccccc2)on1`, for which the inhibition was 5.49% (active).
Regarding `O=C1[C@H]2[C@@H](c3ccc(C(F)(F)F)cc3)N[C@]3(CCCN(Cc4ccc(Cl)cc4)C3=O)[C@H]2C(=O)N1Cc1ccccc1`, the inhibition was -0.84%.
`Cc1cccc(OCCC(=O)Nc2ccccc2C(N)=O)c1`: the inhibition was -0.79%.
Consider `CC1(C)COC(c2cccn2Cc2ccccc2Cl)=N1`, for which the inhibition was 5.28% (active).
`NS(=O)(=O)c1ccc(CNC(=O)c2cc(S(=O)(=O)N3CCOCC3)ccc2N2CCCC2)cc1`: the inhibition was -0.73%.
Regarding `C[C@@H]1CN([C@H](C)CO)C(=O)CCCn2nncc2CO[C@@H]1CN(C)C(=O)OCc1ccccc1`, the inhibition was 4.4% (active).
For the compound `COC(=O)C1C(=O)c2c([nH]c(C(=O)OCCSC)c2C)CC1C` (stereo not drawn), the inhibition is 5.56% (active).
Regarding `O=C(CSc1nnc2ccc(-c3ccncc3)nn12)N1CCCCC1`, the inhibition was 4.62% (active).
For `COc1ccc(C(=O)c2oc3ccc(Br)cc3c2NC(C)=O)cc1`, the inhibition was 0.74%.
For the compound `CCn1c(SCC(=O)NC2CC2)nnc1-c1ccccc1OC`, the inhibition was 1.22%.
Under `CCCCCCC(=O)Nc1nc(C)c(-c2csc(Nc3cccc(OC)c3)n2)s1` stands 1.39%; under `CC(C)CC(=O)N/C(N)=N/c1nc2ccccc2s1`, 0.77%.
Regarding `CCC1NC(=O)c2cccnc2-n2c1nc1ccc(C)cc1c2=O` (stereo not drawn), the inhibition was 0.22%.
Turning to `CN1CCn2cnc(C(=O)NCC(=O)OC(C)(C)C)c2C1=O`, the inhibition is 0.48%.
With `CCOc1ccc(S(=O)(=O)NCCC(=O)NNC(=O)c2ccc(F)cc2)cc1`, the inhibition is 1.04%.
`CN(C)/C=C(/C(=O)c1ccc(Cl)c(Cl)c1)c1nnnn1-c1ccccc1`: the inhibition was 8.45% (active).
With `Cc1cc(C)n(-c2ccc3nncn3n2)n1`, the inhibition was 0.66%.
In the case of `O=C(CSc1ncn[nH]1)Nc1nc2c(F)c(F)c(F)cc2s1`, the inhibition is 0.83%.
Under `O=C(/C=C\c1ccc2c(c1)OCO2)NC1(C(=O)Nc2ccc3c(c2)OCCO3)CCCCC1` stands -0.83%; under `Cc1ccc(S(=O)(=O)N2CCOCC2)cc1NC(=O)c1ccncc1`, 0.21%; under `Cc1ccccc1Nc1nc(N)nc(CSc2ccccc2)n1`, 3.71%.
On to `O=C(c1ccc(F)cc1)n1c(=S)nc2ccccn21`, for which the inhibition is 5.47% (active).
In the case of `COc1ccc2c(c1)CCCO[C@]21O[C@H](CCO)C[C@H](O)[C@H]1O`, the inhibition was 0.36%.
For the compound `COc1cc2c(=O)n(C)c3ccccc3c2cc1OC`, the inhibition is 0.78%.
`O=C(CN1CCCSc2ccccc21)N1CCN(S(=O)(=O)c2cccc(F)c2)CC1`: the inhibition was -0.31%.
Consider `CC(CCc1ccccc1)NC(=O)c1ccc(Br)o1` (stereo not drawn), for which the inhibition was -0.46%.
Take `CC1CC(NC(=S)N(C)C)CC(C)(C)C1` (stereo not drawn): the inhibition is 1.5%.
In the case of `Cn1nc(-c2ccccc2)c2cc([N+](=O)[O-])ccc21`, the inhibition was 0.55%.
For `O=C(CSC(=S)N1CCOCC1)c1ccccc1`, the inhibition was -3.24%.
`CNS(=O)(=O)c1ccc2c(c1)[nH]c(=S)n2C`: the inhibition is 0.47%.
As to `CC(=O)c1ccc(S(=O)(=O)NCc2nnnn2-c2ccccc2)cc1`, the inhibition was 0.03%.
`N#Cc1c(C(F)(F)F)cc(-c2ccccc2)nc1SCC(=O)N1CCOCC1`: the inhibition was -0.64%.
As for `Cc1ccc(NC(=O)/C(=C\c2ccccc2)NC(=O)c2ccco2)cc1`, the figure is 0.33%.
Turning to `C[C@H]1CN([C@@H](C)CO)C(=O)CCCn2cc(nn2)CO[C@@H]1CN(C)C(=O)Nc1ccccc1`, the inhibition was 1.03%.
`CNC(=O)C[C@H]1C(=O)N(Cc2ccccc2)C[C@@H]1CSC`: the inhibition is 0.53%.
As for `Cc1ccc(Oc2nc3ccccc3n3c(C)nnc23)cc1`, the figure is -0.82%.
As for `Cc1ccc(S(=O)(=O)Nc2nc3ccccc3s2)cc1[N+](=O)[O-]`, the figure is 5.09% (active); as for `CC1CCCC(NC(=O)COC(=O)c2ccccc2C(=O)N(C)C2CCCCC2)C1C` (stereo not drawn), -0.71%; as for `COc1ccc(S(=O)(=O)N(C)C)cc1NC(=O)COC(=O)c1n[nH]c2ccccc12`, -0.33%.
For the compound `N#Cc1ccc(OCC(=O)Nc2nc(-c3ccccn3)cs2)cc1`, the inhibition is -0.76%.
Turning to `CCCCCCNC(=O)O[C@]12C[C@@H](C(=O)OC)[C@@H](C(=O)OC)C[C@@]1(O)CN(S(=O)(=O)c1ccc(C)cc1)C2`, the inhibition was 0.26%.
Regarding `O=C(Nc1ccc(Sc2ccc(Br)cc2)cc1)c1ccco1`, the inhibition is -0.97%.
For `C[C@H](CO)N1C[C@H](C)[C@H](CN(C)C(=O)Nc2ccc3c(c2)OCO3)Oc2ncc(Br)cc2C1=O`, the inhibition was 2.47%.
As for `CN(Cc1ccccc1)C(=O)c1cccc(C(=O)N(C)Cc2ccccc2)c1`, the inhibition was 0.91%.
With `Cc1ccc(C(=O)N[C@H](C(=O)N2CCN(c3ncccn3)CC2)C(C)C)cc1`, the inhibition was 1.36%.
Regarding `COc1ccccc1C(=O)Nc1ccc(NC(=O)c2ccco2)c(C)c1`, the inhibition is -0.21%.
For the compound `O=C(NCCN1CCOCC1)C1CCN(S(=O)(=O)c2ccccc2)CC1`, the inhibition was 4.19%.
Turning to `O=Cc1ccc(OCc2cn3ccccc3n2)cc1`, the inhibition was 7.12% (active).
On to `CCCN(C(=O)CSc1nnc(N)s1)c1c(N)n(Cc2ccccc2)c(=O)[nH]c1=O`, for which the inhibition is -2.02%.
Regarding `C[C@H]1CN([C@@H](C)CO)C(=O)CCCn2cc(nn2)CO[C@@H]1CN(C)S(=O)(=O)c1cccc(C#N)c1`, the inhibition was -0.32%.
For `O=C(N/N=C/c1ccc([N+](=O)[O-])cc1)c1c[nH]c2ccccc12`, the inhibition is 5.39% (active).
